Results: PubChem BioAssay (Tox21)
“And” between values parts separate entries of the source, which are not always exact repeats. Equal entries are not always repeated. A number with no mark means an inactive call. Records with an inconclusive call do not appear. A call without a number means that no potency is given here. The source made the active and inactive calls. Unless noted, calls come from the whole dose curve; as a rule, active = well fitted curve in the direction sought with a large enough effect in the repeat runs; inconclusive = weak or mixed curves; inactive = no such curve, though single readings can be large; an effect the other way counts as inactive or inconclusive.

Assays:
[1] = qHTS assay to identify small molecule agonists of the estrogen receptor alpha (ER-alpha) signaling pathway in the presence of an antagonist - cell viability counter screen (AID 1259386);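 note: series mostly up to about 92 µM; cells exposed to compounds for 22 h at 37 °C before the viability read; nearly all actives have a fitted effect of over 30% in size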
In short: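 Read-out: CellTiter-Fluor fluorescence after 1hr reagent incubation, measured in the same wells as the luciferase readout. VM7Luc4E2 cells were exposed to 15 compound concentrations with 10.0nM ICI-182,780 for 22hr at 37C.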

[2] = target: Progesterone receptor (Homo sapiens) (UniProt P06401); experiment: qHTS assay to identify small molecule agonists of the progesterone receptor (PR) signaling pathway (AID 1346784; calls by dose curve; note: nearly all actives have a fitted effect of over 30% in size; note: potency is the fitted concentration of half-maximal effect)
Sequence of Progesterone receptor (Homo sapiens) (P06401 whole entry, looked up): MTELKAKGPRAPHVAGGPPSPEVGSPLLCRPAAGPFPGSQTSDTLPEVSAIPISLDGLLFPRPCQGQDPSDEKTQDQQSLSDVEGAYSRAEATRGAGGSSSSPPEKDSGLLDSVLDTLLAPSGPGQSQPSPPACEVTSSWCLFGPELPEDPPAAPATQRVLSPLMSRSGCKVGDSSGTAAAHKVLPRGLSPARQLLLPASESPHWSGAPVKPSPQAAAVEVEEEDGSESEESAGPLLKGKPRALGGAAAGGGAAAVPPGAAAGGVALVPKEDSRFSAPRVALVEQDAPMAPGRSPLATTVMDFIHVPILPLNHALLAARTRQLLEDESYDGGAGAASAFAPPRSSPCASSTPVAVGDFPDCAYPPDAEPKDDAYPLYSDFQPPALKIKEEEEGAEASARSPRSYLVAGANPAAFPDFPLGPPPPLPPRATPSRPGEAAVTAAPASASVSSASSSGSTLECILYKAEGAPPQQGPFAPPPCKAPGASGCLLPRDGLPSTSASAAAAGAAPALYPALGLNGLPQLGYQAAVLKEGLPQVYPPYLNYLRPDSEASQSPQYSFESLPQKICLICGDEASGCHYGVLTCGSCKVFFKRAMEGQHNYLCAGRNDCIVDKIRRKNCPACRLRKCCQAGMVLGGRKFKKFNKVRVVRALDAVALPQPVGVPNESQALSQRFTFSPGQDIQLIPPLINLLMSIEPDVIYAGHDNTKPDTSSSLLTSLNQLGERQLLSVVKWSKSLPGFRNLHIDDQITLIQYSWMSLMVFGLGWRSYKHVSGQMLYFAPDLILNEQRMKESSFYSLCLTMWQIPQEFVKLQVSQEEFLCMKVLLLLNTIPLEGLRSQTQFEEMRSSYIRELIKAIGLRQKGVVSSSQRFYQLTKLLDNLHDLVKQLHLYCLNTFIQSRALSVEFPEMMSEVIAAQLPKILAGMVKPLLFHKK
In short: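 Reporter assay, GripTite PR-UAS-bla HEK 293T cells: 16 hr exposure to DMSO-dissolved compounds at 37C, 5% CO2, in steroid-depleted (2% charcoal-stripped FBS) medium; beta-lactamase measured by FRET fluorescence.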

[3] = target: Progesterone receptor (Homo sapiens) (UniProt P06401); experiment: qHTS assay to identify small molecule antagonists of the progesterone receptor (PR) signaling pathway (AID 1346795; active = well fitted inhibition curve with a large enough effect in the signal ratio in the repeat runs, not every such curve was filed as active; the % refers to the signal ratio; note: potency is the fitted concentration of half-maximal effect)
In short: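 Stimulus R5020 at 1 nM final; cells HEK293T PR-UAS-bla; medium with 2% charcoal-stripped FBS; compound exposure 16 hr at 37C, 5% CO2; detection by FRET beta-lactamase substrate, 2 hr, room temperature.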

[4] = qHTS assay to identify small molecule antagonists of the progesterone receptor (PR) signaling pathway - cell viability counter screen (AID 1346798); note: nearly all actives have a fitted effect of over 50% in size; note: potency is the fitted concentration of half-maximal effect
In short: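 In the same plates used for the beta-lactamase readout, cell viability of compound- and R5020-treated PR-UAS-bla HEK293T cells (16 hr, 37C) was assessed by CellTiter-Glo luminescence.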

[5] = qHTS assay to identify small molecule agonists of the progesterone receptor (PR) signaling pathway - cell viability counter screen (AID 1346799; calls by dose curve; note: nearly all actives have a fitted effect of over 45% in size; note: potency is the fitted concentration of half-maximal effect)
In short: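 Multiplexed viability read: CellTiter-Glo luminescence, 30 min RT, following LiveBLAzer FRET measurement on PR-UAS-bla HEK293T cells exposed to compounds 16 hr.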

[6] = qHTS assay to identify small molecule antagonists of the TGF-beta/Smad signaling pathway - cell viability counter screen (AID 1346824); note: nearly all actives have a fitted effect of over 50% in size
In short: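 SBE-bla HEK 293T cells were plated overnight at 37 C, then given compounds in DMSO plus TGF-beta1 (added as 0.25 ng/mL solution) for 5 hr. After the bla read, CellTiter-Glo was added to the same wells and luminescence read after 30 min at room temperature.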

[7] = qHTS assay to identify small molecule agonists of the TGF-beta/Smad signaling pathway - cell viability counter screen (AID 1346829); note: top concentration of the series differs between compounds; nearly all actives have a fitted effect of over 45% in size
In short: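 Same-well cytotoxicity: CellTiter-Glo added after the 2 hr room-temperature beta-lactamase substrate step, luminescence measured 30 min later; cells had 5 hr of compound at 37 C.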

[8] = qHTS assay to identify small molecule agonists of the TGF-beta/Smad signaling pathway (AID 1346859; active = well fitted activation curve with a large enough effect in the signal ratio in the repeat runs, not every such curve was filed as active; the % refers to the signal ratio; note: series mostly up to about 77 µM)
In short: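 Screening used HEK 293T SBE-bla cells at 4,000/well. Test agents: 5 hr, 37 C. Detection: FRET substrate, 2 hr RT, then excitation 405 nm with emissions at 460 and 530 nm.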

[9] = target: Thyrotropin-releasing hormone receptor (Homo sapiens) (UniProt P34981); experiment: qHTS assay to identify small molecule antagonists of the thyrotropin-releasing hormone receptor (TRHR) signaling pathway (AID 1346877; active = well fitted inhibition curve with a large enough effect in the repeat runs, not every such curve was filed as active; note: series mostly up to about 51 µM)
Sequence of Thyrotropin-releasing hormone receptor (Homo sapiens) (P34981 whole entry, looked up): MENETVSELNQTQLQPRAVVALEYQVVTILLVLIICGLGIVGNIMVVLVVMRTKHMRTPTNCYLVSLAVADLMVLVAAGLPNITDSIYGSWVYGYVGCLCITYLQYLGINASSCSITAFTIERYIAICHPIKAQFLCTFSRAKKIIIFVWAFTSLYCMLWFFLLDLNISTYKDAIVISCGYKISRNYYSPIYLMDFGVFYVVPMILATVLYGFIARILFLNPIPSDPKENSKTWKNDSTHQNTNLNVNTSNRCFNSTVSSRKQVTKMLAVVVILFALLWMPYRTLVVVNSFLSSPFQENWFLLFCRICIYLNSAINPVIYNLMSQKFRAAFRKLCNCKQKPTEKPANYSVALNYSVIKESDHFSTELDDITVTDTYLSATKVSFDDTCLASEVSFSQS
In short: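 HEK293/TRHR cells, 18 h, 37 °C; Ca2+ dye 2 h; cpd 5 min RT; TRH 1 nM final; fluorescence read 3 min, 1 s intervals; 15 concs, triplicate.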

[10] = target: Thyrotropin-releasing hormone receptor (Homo sapiens) (UniProt P34981); experiment: qHTS assay to identify small molecule agonists of the thyrotropin-releasing hormone receptor (TRHR) signaling pathway (AID 1346891; calls by dose curve; note: series mostly up to about 58 µM)
In short: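 Readout was intracellular calcium fluorescence in TRHR-Hek293 cells. Cells were incubated 18 h, dye-loaded 2 h at 37 °C, and treated with compound in agonist mode.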

[11] = Human pregnane X receptor (PXR) small molecule agonists, qHTS cell viability counter screen (AID 1346977); note: nearly all actives have a fitted effect of over 50% in size
In short: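 In each well, the PXR reporter HepG2 line was checked for viability: CellTiter-Fluor reagent added 23hr post-dosing, fluorescence read after 1hr incubation at 37C.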

[12] = Caspase-3/7 induction in HepG2 cells by small molecules, qHTS assay (AID 1346978); note: nearly all actives have a fitted effect of over 15% in size
In short: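 Wild-type HepG2 cells (2,000/well) were settled 5 h at 37 C, 5% CO2, then exposed to compounds in DMSO for 17 h. Caspase-3/7 activity was read by luminescence 30 min after adding Caspase-Glo 3/7 reagent at room temperature.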

[13] = Caspase-3/7 induction in CHO-K1 cells by small molecules, qHTS cell viability counter screen (AID 1346979); note: nearly all actives have a fitted effect of over 35% in size; note: potency is the fitted concentration of half-maximal effect
In short: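 Following a 5hr settling period, CHO-K1 cells at 1,500 per well received DMSO-dissolved compounds. Cell viability was quantified 16hr later by CellTiter-Fluor fluorescence, measured after 1hr with reagent at 37C.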

[14] = Caspase-3/7 induction in CHO-K1 cells by small molecules, qHTS assay (AID 1346980); note: nearly all actives have a fitted effect of over 15% in size
In short: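 Wild-type cells were seeded at 1,500 per well and settled 5 hr at 37 C, 5% CO2, then exposed to DMSO-dissolved compounds for 17 hr. Caspase-Glo 3/7 reagent was added, and luminescence was read after 30min at room temperature.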

[15] = Caspase-3/7 induction in HepG2 cells by small molecules, qHTS cell viability counter screen (AID 1346981); note: series mostly up to about 92 µM; nearly all actives have a fitted effect of over 30% in size
In short: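 Fluorescence read-out of live-cell protease activity (CellTiter-Fluor) after 1 hr with reagent. This was measured in the same wells as the caspase-3/7 luminescence, on HepG2 cells exposed to DMSO-dissolved compounds for 16 hr at 37 C.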

[16] = target: Nuclear receptor subfamily 1 group I member 2 (Homo sapiens) (UniProt O75469); experiment: Human pregnane X receptor (PXR) small molecule agonists, qHTS assay (AID 1346982); note: nearly all actives have a fitted effect of over 35% in size; note: potency is the fitted concentration of half-maximal effect
Sequence of Nuclear receptor subfamily 1 group I member 2 (Homo sapiens) (O75469 whole entry, looked up): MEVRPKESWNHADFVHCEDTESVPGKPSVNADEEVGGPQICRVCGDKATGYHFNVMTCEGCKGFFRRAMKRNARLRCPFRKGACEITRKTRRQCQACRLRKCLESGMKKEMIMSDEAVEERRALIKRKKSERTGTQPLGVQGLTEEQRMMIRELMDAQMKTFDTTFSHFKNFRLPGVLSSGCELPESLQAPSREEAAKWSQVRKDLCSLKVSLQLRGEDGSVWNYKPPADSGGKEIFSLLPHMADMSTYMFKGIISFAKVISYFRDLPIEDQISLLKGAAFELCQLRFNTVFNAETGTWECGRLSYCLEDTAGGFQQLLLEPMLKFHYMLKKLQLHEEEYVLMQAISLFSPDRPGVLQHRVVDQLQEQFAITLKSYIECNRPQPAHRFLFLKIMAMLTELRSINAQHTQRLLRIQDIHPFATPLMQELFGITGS
In short: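 HepG2 PXR-Luc reporter line, 5% charcoal-stripped FBS; 5 hr pre-incubation, compound (DMSO) 24 hr at 37 C/5% CO2; ONE-Glo 30 min RT; luminescence read-out.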

[17] = target: Acetylcholinesterase (Homo sapiens) (UniProt P22303); experiment: Acetylcholinesterase (AChE) small molecule antagonists: colormetric cell-based qHTS assay (AID 1347395; calls by dose curve; note: nearly all actives have a fitted effect of over 30% in size)
Sequence of Acetylcholinesterase (Homo sapiens) (P22303 whole entry, looked up): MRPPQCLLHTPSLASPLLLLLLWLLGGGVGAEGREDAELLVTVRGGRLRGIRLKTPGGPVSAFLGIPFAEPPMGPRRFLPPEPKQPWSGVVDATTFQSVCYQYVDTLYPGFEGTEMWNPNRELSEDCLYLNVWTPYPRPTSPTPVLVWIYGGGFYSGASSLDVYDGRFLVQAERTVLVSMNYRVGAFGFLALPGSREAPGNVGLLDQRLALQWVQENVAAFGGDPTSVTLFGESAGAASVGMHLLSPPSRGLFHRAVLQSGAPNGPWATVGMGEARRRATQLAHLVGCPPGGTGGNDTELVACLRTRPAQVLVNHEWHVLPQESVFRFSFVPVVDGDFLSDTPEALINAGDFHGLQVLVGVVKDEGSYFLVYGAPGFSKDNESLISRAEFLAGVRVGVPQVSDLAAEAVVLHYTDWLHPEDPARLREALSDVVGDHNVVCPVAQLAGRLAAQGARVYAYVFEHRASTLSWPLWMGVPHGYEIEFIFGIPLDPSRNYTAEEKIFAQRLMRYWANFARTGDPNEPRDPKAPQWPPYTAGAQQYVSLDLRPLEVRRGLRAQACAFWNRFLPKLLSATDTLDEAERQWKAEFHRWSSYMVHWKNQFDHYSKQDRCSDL
In short: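 After overnight attachment at 37 C, SH-SY5Y cells get 30 min compound exposure; detection cocktail (acetylthiocholine, DTNB) then incubates 90 min at 37 C, and absorbance reflects AChE-generated thiocholine.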

Structure (SMILES)	Potency [1]	Potency [2]	Potency [3]	Potency [4]	Potency [5]	Potency [6]	Potency [7]	outcome [8]	Potency [9]	Potency [10]	Potency [11]	Potency [12]	Potency [13]	Potency [14]	Potency [15]	Potency [16]	Potency [17]
CCN	inactive	inactive	inactive	inactive	inactive	inactive	inactive	inactive	inactive	inactive	inactive	inactive	inactive	inactive	inactive	inactive	inactive
NC(=O)c1ccc(N)nc1	inactive	inactive	inactive	17.2 µM (active)	21.7 µM (active)	inactive	inactive	inactive	inactive	inactive	inactive	inactive	2.73 µM (active)	inactive	inactive	inactive	inactive
C=CC(=O)N(C)C	inactive	inactive	inactive	inactive	inactive	inactive	inactive	inactive	inactive	inactive	inactive	inactive	inactive	inactive	inactive	inactive	inactive
COP(=O)(CCC(=O)NCO)OC	inactive	inactive	inactive	inactive	inactive	inactive	inactive	inactive	inactive	inactive	inactive	inactive	inactive	inactive	inactive	inactive	inactive
Cc1ccc(C(=O)Cl)cc1	inactive	inactive	inactive	inactive	inactive	inactive	inactive	inactive	inactive	inactive	inactive	inactive	inactive		inactive	inactive	inactive
c1ccc(Nc2ccc3ccccc3c2)cc1	inactive	inactive	17.2 µM (active)	inactive	inactive	inactive	inactive	inactive	inactive	inactive		inactive	54.5 µM (active)	inactive		30.5 µM (active) and 21.7 µM (active)	inactive
ClC(Cl)=C(Cl)Cl	inactive	inactive	inactive	inactive	inactive	inactive	inactive	inactive	inactive	inactive	inactive	inactive	inactive	inactive	inactive	inactive	inactive
CC(C)(C)OO	inactive	inactive	inactive	inactive	inactive	inactive	inactive	inactive	inactive	inactive		inactive	inactive	inactive	inactive	inactive	inactive
C=COCCCl	inactive	inactive	inactive	inactive	inactive	inactive	inactive	inactive	inactive	inactive	inactive	inactive	inactive	inactive	inactive	inactive	inactive
N#CC(Cl)Cl	inactive	5.3 µM (active)	inactive	inactive	inactive	inactive	inactive	inactive	inactive	inactive	inactive	inactive	inactive		inactive	inactive	inactive
N#CCCO	inactive	inactive	inactive	inactive	inactive	inactive	inactive	inactive	inactive	inactive	inactive	inactive	inactive	inactive	inactive	inactive	inactive
Cc1cccc(OP(=O)(Oc2cccc(C)c2)Oc2cccc(C)c2)c1	inactive	inactive	43.3 µM (active)	inactive	inactive	inactive	inactive	inactive	inactive	inactive	inactive	inactive	inactive	inactive	inactive	30.6 µM (active)	inactive
CC(C)(COCC1CO1)COCC1CO1 (stereo unspecified)	inactive	inactive	inactive	inactive	inactive	inactive	inactive	inactive	inactive	inactive	inactive	inactive	inactive	inactive	inactive	inactive	inactive
N#C/C=C/C#N	inactive	inactive	45.3 µM (active)	inactive	inactive	inactive	inactive	inactive	inactive	inactive	inactive	inactive	50.8 µM (active)		inactive	64 µM (active)	inactive
ClCc1ccccc1CCl	inactive	inactive	inactive	inactive	inactive	inactive	inactive	inactive	inactive	inactive	inactive	inactive	61.1 µM (active)		inactive	inactive	inactive
ClCCN1CCOCC1	inactive	inactive	inactive	inactive	inactive	inactive	inactive	inactive	inactive	inactive		inactive	inactive	inactive	inactive	inactive	inactive
C1CCC2CCCCC2C1 (stereo unspecified)	inactive	inactive	inactive	inactive	inactive	inactive	inactive	inactive	inactive	inactive	inactive	inactive	inactive	inactive	inactive	inactive	inactive
